# VCAM1 TNFa inh: inhibitors of TNFa-induced VCAM1 expression, primary screen, imaging, HUVEC, TNFa stimulus, immunofluorescence; HUVEC TNFa-induced VCAM-1 immunofluorescence, high-content imaging; actives 0.48% (n = 95,000); inhibition, % at 2 µM;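 active means inhibition above the batch mean plus 3 SD, with images confirmed as a hit by eye, cut at about 37% in these data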;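 further: 0% = TNF-stimulated DMSO wells and 100% = unstimulated control wells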
# cytoskel mod: modifiers of F-actin cytoskeleton organization, primary screen, imaging, HUVEC, phalloidin staining, high-content imaging | HUVEC TNFa F-actin phalloidin imaging | actives 0.18% (n = 91,000) | inhibition, % at 2 µM;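 active means inhibition above the batch mean plus 3 SD and confirmed as a hit by visual image inspection, cut at about 30% in these data, passing the limit was not always enough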
# E-sel TNF inh: E-selectin induction blockers in HUVEC – imaging, immunofluorescence, high content, primary screen. HUVEC TNFa-induced E-selectin immunofluorescence. actives 0.71% (n = 120,000). inhibition, % at 2 µM;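 active means inhibition above the batch mean plus 3 SD, and confirmed as a hit on visual image review, cut at about 43% in these data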;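 further: 0% = TNF-stimulated DMSO wells and 100% = unstimulated control wells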
# TNFa cytotox: cytotoxicity in TNFa-stimulated HUVEC, primary screen, cytotoxicity control for VCAM1 expression modulator project, imaging, Hoechst nuclei count; HUVEC TNFalpha-stimulated, Hoechst cell count; cell count reduction, % at 2 µM; actives 0.17% (n = 93,000); AID 848, 2007;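 active means cell count reduction exceeding the screen mean by over 5 SD, scaled to untreated wells per plate, cut at about 78% in these data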;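 further: cells counted after 24 h of TNF alpha exposure following the 1 h pretreatment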
# * = called active by the depositor; . = not tested or not shown. The list is not random: actives were taken first. Their share in the collection is about 1.1%.
SMILES,VCAM1 TNFa inh,cytoskel mod,E-sel TNF inh,TNFa cytotox
CCCCCOC(=O)Cn1c(=O)oc2ccccc21,.,.,-22,.
Cn1c(=O)[nH]c(=O)c2c1ncn2CCN1CCOCC1,-3,-16,7,-16
Cn1nnnc1SCc1nnc(-c2ccc(Cl)cc2)o1,9,14,63*,-46
NC(=O)C1CCN(CC(=O)Nc2cccc(C(=O)Nc3cccc(C(F)(F)F)c3)c2)CC1,.,.,-21,.
COc1ccc(CC(=O)OCC(=O)NCCc2ccccc2)cc1OC,.,.,27,.
COc1ccc2occ(C(C)=O)c2c1,2,-11,-8,-16
O=C(c1cc(-c2ccncc2)nc2ccc(Br)cc12)N1CCN(c2ccccn2)CC1,100*,84*,-18,.
CNCC(=O)N1CCN(c2ncc(C(F)(F)F)cc2Cl)CC1,.,.,-34,.
C=CCn1c(COc2ccccc2)nnc1SCC(=O)O,-9,-14,62*,-10
O=C(O)C1C2C=CC(C2)C1C(=O)NCCCc1ccccc1 (centres undefined),.,.,68*,.
O=C(OC(c1ccccc1)c1nccc2ccccc12)c1cc([N+](=O)[O-])cc([N+](=O)[O-])c1 (centres undefined),.,.,0,.
CCS(=O)(=O)N1CCC(C(=O)NCCCOC)CC1,13,-36,.,-8
COc1ccc(N=C2SCC(=O)N2c2ccc(OC)cc2)cc1,-15,-7,87*,-9
CCNC(=S)N1CCN(c2ccc([N+](=O)[O-])cc2)CC1,1,-11,-39,-6
Cc1ccc(N(CC(=O)NCc2ccc3c(c2)OCO3)S(=O)(=O)c2c(C)noc2C)cc1,11,-7,.,-8
CSc1nsc(SCC(=O)N2CCCCC2)n1,.,.,15,.
CC1=CC(C)(C)N(S(=O)(=O)c2ccc(C)cc2)c2cc(C)ccc21,38*,4,16,58
CCN(CC)CC(=O)Nc1sc(C)c(C)c1C(=O)c1ccc(C)cc1,.,.,4,.
N#CC1=C(N)Oc2c(ccc3ccccc23)C1c1cccs1 (centres undefined),80*,9,6,51
Cc1cc(/C=C2\SC(=Nc3ccc(F)cc3)NC2=O)c(C)n1-c1ccc(S(N)(=O)=O)cc1,41,31*,4,16
CCOC(=O)C1CCCN(Cc2sccc2C)C1 (centres undefined),7,.,3,-2
Cc1[nH]nc2c1C(c1cc(Br)cs1)C(C#N)=C(N)O2 (centres undefined),.,.,32,.
N=c1oc2c3c4c(cc2cc1C(=O)Nc1ccccc1)CCCN4CCC3,26,43*,31,10
O=Cc1cc2ccccc2nc1SCc1ccc(Cl)c(Cl)c1,72*,-49,6,69
Cc1cc(C)c(C#N)c(SCc2nc3ccccc3[nH]2)n1,17,34*,-29,-46
SMILES,VCAM1 TNFa inh,cytoskel mod,E-sel TNF inh,TNFa cytotox
COC(=O)c1ccccc1NC(NC(=O)c1ccco1)C(=O)c1ccc(C)cc1 (centres undefined),62*,21,6,86*
Cc1ccc(NC(=S)Nc2ccc(C(C)C)cc2)cc1S(=O)(=O)N1CCCCCC1,.,.,-5,.
O=C(CNc1ccc(C(F)(F)F)cc1[N+](=O)[O-])OCC(=O)c1ccccc1,19,-5,17,-43
COC(=O)C/C=C/[C@@H](C)[C@@H](/C=N/OC[C@@H](C)[C@H](OCc1ccccc1)C(C)C)NS(=O)(=O)c1ccc(C)cc1,.,.,-1,.
COc1ccc(CC(=O)N2CCN=C2SC)cc1,3,5,6,-31
Cc1ccc(CSc2ncccc2C(=O)O)cc1,-2,4,5,-24
COC(=O)c1cnc(SCc2ccc(C)cc2)n1C,.,.,69*,.
Cc1ccc(CS(=O)(=O)Cc2ccc(C(=O)NCc3ccco3)o2)cc1,-7,5,8,-41
Cc1cc(NC(=O)Cn2c(=O)c3c(ncn3CC(C)C)n(Cc3ccccc3)c2=O)no1,.,.,-30,.
COc1ccccc1CCNC(=O)CSc1nnc2ccc(-c3ccncc3)nn12,.,.,2,.
Cc1ccc(-c2cc(C(=O)NCc3ccccn3)no2)cc1,12,77*,16,-33
O=C(NCC1CCCO1)c1cccc(N2C(=O)C3C4C=CC(C4)C3C2=O)c1 (centres undefined),-16,22,-4,.
Cc1nc([N+](=O)[O-])c(Br)n1CC(=O)c1ccc(Br)cc1,40*,-13,24,-18
COc1ccc(Br)cc1C(=O)Nc1ccc(O)cc1,-4,10,-11,0
COc1ccccc1CNC(=O)CSc1nnc2ccc(-c3cccnc3)nn12,.,.,84*,.
NC(=O)C1CCN(C(=O)C2c3ccccc3C(=O)N3CCc4ccccc4C23)CC1 (centres undefined),-6,2,-19,-15
CCCCOC(=O)CCn1c(=S)oc2ccccc21,-5,-55,66*,0
CC(C)n1c(SCC(=O)Nc2nc3c(s2)CCCC3)nc2c1c(=O)n(C)c(=O)n2C,1,1,100*,-14

# Compound activity from PubChem BioAssay.
